From PubChem BioAssay
Only some compounds are listed: those with a hit (about 3.9% of all), similar ones and a draw of the others.
HIF activator: HIF pathway transcriptional activation. U2OS HRE-luciferase reporter, luminescence; normalized: DMSO 0%, desferrioxamine 100%. activation, % at 7.5 µM (by protocol). 0.32% of 300,000 active. AID 1910;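 active = mean activation of at least 10% of the iron chelator positive control signal, with at least half of replicates also reaching 10%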
PLC-gamma1 inh: blocks human PLC-gamma1 enzyme activity; P19174; purified PLC-gamma1, fluorogenic substrate, fluorescence; inhibition, % at 12.2 µM; 0.84% of 370,000 active; AID 720700; in the data active = inhibition above about 9.5%
PLC-beta3 inh: blocks human PLC-beta3 enzyme activity. Purified PLC-beta3, fluorogenic substrate, fluorescence. Q01970. 0.18% of 370,000 active. inhibition, % at 12.2 µM; in the data active = inhibition above about 11%
HGIII-sPLA2 inh: Inhibits HGIII-sPLA2 liposome hydrolysis, primary screen; QFRET BODIPY PC-A2 liposome hydrolysis, fluorescence; Q9NZ20; inhibition, % at 12.2 µM; 0.56% of 370,000 active;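 active = inhibition above mean plus 3 SD of compounds lying within the high and low control bounds, cut at about 19% in these data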
AHR act: activates the human aryl hydrocarbon receptor | P35869 | AHR-responsive luciferase reporter cells, luminescence | activation, % at 5 µM | 2.5% of 320,000 active; in the data active = activation above about 47%
Yeast superoxide: lowers age-related superoxide in aged yeast cells; S. cerevisiae aged cells, superoxide DHE fluorescence; active compounds read low; superoxide response (% of plate mean), % at 10 µM; 0.18% of 330,000 active;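 active = superoxide response under a set limit, about three screen SD below normal, cut at about 65% in these data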;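 note: yeast aged for seven days with compound at 30 °C before DHE staining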
Large screens that a line does not name were inactive.

O=[N+]([O-])c1cccc(N/N=C/c2cc([N+](=O)[O-])ccc2O)c1	AHR act 53.6
FC(F)(F)Oc1cccc(Cn2ccc3ccc(-c4ccc5ccn(Cc6ccccc6)c5c4)cc32)c1	none (no result: HIF activator, AHR act, Yeast superoxide)
CCOc1cc(/C=C(/C#N)c2nc3ccccc3[nH]2)ccc1OCc1ccc(C(=O)O)o1	none
O=C(OCc1ccccc1)c1ccc(NCc2cc(O)ccc2O)cc1	HGIII-sPLA2 inh 26 (no result: HIF activator, AHR act, Yeast superoxide)
Cc1ccc(NC(=O)c2nnn(CC(=O)Nc3ccccc3)c2N)cc1C	AHR act 48
CC1CCCN(C(=O)CCc2nnc(-c3ccc4c(c3)OCO4)o2)C1 (configuration not stated)	none
Cc1ccc(-c2cc(C(=O)NN=Cc3sccc3C)[nH]n2)cc1C	none (no result: HIF activator, AHR act, Yeast superoxide)
CCOC(=O)/C(=C\C=C1/Sc2ccccc2N1CC)C(C)=O	AHR act 53.4
COc1ccc(NC(=O)CN(C)C(=O)CCc2c[nH]c3ccccc23)cc1	none
Cc1ccc(NNC(=S)Nc2ccc(C(C)C)cc2)c(C)c1	AHR act 65.5
CN(CC(=O)Nc1ccc(F)cc1)C(=O)c1ccc2ccccc2n1	none (no result: HIF activator, AHR act, Yeast superoxide)
COc1ccc(S[C@]2(C(=O)N3CCN(c4ncccn4)CC3)CC(=O)N(P(=O)(OC)OC)[C@@H]2c2ccc(OC)cc2)cc1	none (no result: HIF activator, AHR act, Yeast superoxide)
COc1cccc(CN(C)C(=O)[C@H]2O[C@@H](n3cnc4c(=O)[nH]c(N)nc43)[C@H](O)[C@@H]2O)c1	none (no result: HIF activator, AHR act, Yeast superoxide)
Cc1ccc2c(c1)c1c(n2CC(O)CN2CCCCC2C)CCCC1 (configuration not stated)	none
CC(C)N1CCCCC(NC(=O)c2ccc(Br)cc2)C1=O (configuration not stated)	none (no result: HIF activator, AHR act, Yeast superoxide)
COc1cc(C(=O)Nc2ccc3c(c2)Cc2cc(NC(=O)c4cc(OC)c(OC)c(OC)c4)ccc2-3)cc(OC)c1OC	none
O=C(NCCN1CCC(Cc2ccccc2)CC1)C1CCCN(S(=O)(=O)c2ccccc2[N+](=O)[O-])C1 (configuration not stated)	none (no result: HIF activator, AHR act, Yeast superoxide)
CCOC(=O)N/N=C/C=C/c1ccccc1	none
Cc1cc(C)n(-c2nc(-c3ccc(Cl)cc3)cs2)n1	AHR act 60
O=C(Cc1c[nH]c2ccccc12)Nc1nc2ccccc2[nH]1	AHR act 91.3
CCOc1cc(CN2CCc3c([nH]c4ccccc34)C2)ccc1OC	none (no result: AHR act)
O=C(Nc1ccccc1C(F)(F)F)O[C@@H]1CC[C@@]23CCCN2C(=O)CCC[C@H]3C1	none (no result: HIF activator, AHR act, Yeast superoxide)
C=CCOc1ccccc1/C=N/NC(=O)c1ccc(Cl)cc1Cl	AHR act 69.5
CCn1c2ccccc2c2cc(NC(=O)CSc3nnc(-c4cccc(OC)c4)n3N)ccc21	AHR act 64
CNC(=S)N(CCc1c(C)[nH]c2ccc(C)cc12)Cc1ccco1	AHR act 55
COc1ccc(/C=N/Nc2nncc3ccccc23)cc1	AHR act 48
COc1ccc(Nc2nc3cc(C)ccc3cc2C#N)c(OC)c1	none
CC(=O)N(O)CCCCCNC(=O)CCC(=O)N(O)CCCCCNC(=O)CCC(=O)N(O)CCCCCN	HIF activator 19
CC1CN(C(=O)c2ccc(-c3cccc(C(F)(F)F)c3)o2)CC(C)O1 (configuration not stated)	none
O=C(Nc1cccc([N+](=O)[O-])c1)c1[nH]ncc1Cl	AHR act 74.6
CNC[C@@H]1Oc2ccc(NC(=O)Nc3cccc4ccccc34)cc2C(=O)N([C@@H](C)CO)C[C@@H]1C	none (no result: HIF activator, PLC-gamma1 inh, PLC-beta3 inh, HGIII-sPLA2 inh)
COCCNC(=O)c1c(N)[nH]c(C(=O)c2ccc(Br)cc2)c1-c1c(OC)ccc2ccccc12	none (no result: HIF activator, AHR act, Yeast superoxide)
CC(C)=CC([C@]12C[C@H](CO)N[C@@H]1Nc1ccccc12)S(=O)(=O)c1ccccc1 (some centres not stated)	none (no result: HIF activator, AHR act, Yeast superoxide)
CCOC(=O)C1(C)CCN1C(=O)c1c(F)cccc1F (configuration not stated)	none (no result: HIF activator, AHR act, Yeast superoxide)
Cn1c(-c2ccsc2)c(-c2cccs2)c2cc(-c3ccc4cc[nH]c4c3)ccc21	AHR act 66.2 (no result: HIF activator)
Oc1ccc(/C=N/Nc2cccc3cccnc23)c(O)c1	none
Cc1ccc(S(=O)(=O)N(CC(=O)N/N=C\c2cccs2)c2cccc3cccnc23)cc1	none
CCn1c2ccccc2c2cc(NC(=O)COC(=O)c3ccc(F)cc3Cl)ccc21	none (no result: HIF activator, AHR act, Yeast superoxide)
NC(COCc1ccccc1)c1csc(NC(=O)Nc2cccc(Cl)c2)n1 (configuration not stated)	none (no result: HIF activator, AHR act, Yeast superoxide)
C(=N\Nc1nncc2ccccc12)/c1cccnc1	none (no result: HIF activator, AHR act, Yeast superoxide)
O=C(O)c1cccnc1SCc1ccccc1Cl	HIF activator 108.1
COc1cccc(/C=N/Nc2ncnc3scc(-c4ccccc4)c23)c1O	HIF activator 105
O=c1c(-c2ccco2)[n+]([O-])c2ccccc2n1OCc1ccccc1	AHR act 61
CC(=O)n1cc([C@H]2C=C(C(=O)NCc3ccccc3)O[C@@H](OCc3ccc(CO)cc3)C2)c2ccccc21	AHR act 65
COc1ccc(N(CC(=O)Nc2ccc3c(c2)OCO3)S(=O)(=O)c2c(C)nn(C)c2C)cc1	AHR act 59.5
CC1(C)CC1C(=O)Nc1ccc([N+](=O)[O-])cc1Br (configuration not stated)	none
N#Cc1ccc(C(=O)NC(=S)NC2CCCCC2)cc1	none (no result: HIF activator)
O=C(N/N=C/c1cccnc1)c1cc(-c2ccc(Cl)cc2)nc2ccccc12	none
COc1ccccc1NC(=O)OC1CC2CC1[C@H]1CCCCN1[C@H]2C (some centres not stated)	none (no result: HIF activator, AHR act, Yeast superoxide)
COC(=O)C1=C(C)N(Cc2cccc(C(F)(F)F)c2)C(=NCc2ccc(OC)cc2)NC1c1cccc(F)c1 (configuration not stated)	none (no result: HIF activator, AHR act, Yeast superoxide)
Cc1cc(C)cc(NCc2cc(=O)oc3cc(-c4ccccc4)c(O)cc23)c1	AHR act 50
COc1cccc(-c2cc(C(=O)NCc3ccco3)c3ccccc3n2)c1	none
O=C(CN1CCN(c2ccc(O)cc2)CC1)Nc1ccccc1C(=O)NCCc1ccccc1	AHR act 74 (no result: HIF activator)
Cc1ccc(C(C)C)c(OCc2ccc(C(=O)N/N=C/c3cccc(O)c3O)cc2)c1	HIF activator 70.0
CSc1ccc(/C=N/NC(=O)CNc2ccc3ccccc3c2)cc1	AHR act 68
CCCCC(=O)Nc1cc(OCC)c(NC(=S)NC)cc1OCC	AHR act 71.2
FC(F)(F)c1ccc(C2[C@H]3CN(Cc4ccc(-c5ccccc5)cc4)[C@H](c4ccccc4)C34CC2(c2ccccc2)C4)cc1 (some centres not stated)	none
CCn1c2ccccc2c2cc(NC(=O)CSc3nnc(-c4ccccc4OC)n3N)ccc21	AHR act 57
O=C(/C=C/c1ccccc1)OCC(=O)N1CCCC1	PLC-gamma1 inh 11 (no result: HIF activator)
CCOC(=O)Cn1cc(CN2C(C(=O)OC)CN(C3CCCC3)CCS2(=O)=O)nn1 (configuration not stated)	none (no result: HIF activator, AHR act, Yeast superoxide)
O=S1(=O)CCSC[C@@H](CN2CCN(c3ccccc3)CC2)N1	none (no result: HIF activator, AHR act, Yeast superoxide)
CCn1c2ccccc2c2cc(NC(=O)COC(=O)c3cc(F)ccc3C)ccc21	none (no result: HIF activator, AHR act, Yeast superoxide)
CCOC(=O)c1cc(C(=O)NNC(=O)c2cccc([N+](=O)[O-])c2)c(C)nc1C	none (no result: HIF activator, AHR act, Yeast superoxide)
CN(C)c1ccc(C(CNS(=O)(=O)c2ccc(F)cc2)c2c[nH]c3ccccc23)cc1 (configuration not stated)	AHR act 57
COC(=O)[C@H](CC(C)C)N(Cc1cn(Cc2ccc(C)cc2)nn1)S(=O)(=O)c1ccc(F)cc1Br	none (no result: HIF activator, AHR act, Yeast superoxide)
